The list is not random: actives were taken first. Their share in the collection is about 27%.
CYP2C9 activ = activators of human CYP2C9. recombinant CYP2C9, luciferin-H conversion, luminescence; hits give high values; factor 1 = untreated enzyme, 0 = blocked. P11712. activation factor at 5 µM. AID 1024. actives 1.4% (n = 96,000);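 active = activation factor of 2 or more for CYP2C9 at a 5 µM dose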;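 note: 0 = sulfaphenazole-blocked wells and 1 = vehicle-only wells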
CYP2C9 inh = blocks human cytochrome P450 2C9 | actives 20% (n = 96,000) | CYP2C9 Supersomes, luciferin-H conversion, luminescence | inhibition, % at 5 µM | AID 777;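 active = blocking of liver enzyme CYP2C9 beyond about 50% at 5 µM, limit read from the data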
sEH act = soluble epoxide hydrolase (human) activation | purified human sEH enzymatic activity, activator screen | actives 0.04% (n = 91,000) | activation, % at 2 µM | P34913; in the data active = activation above about 37%
CYP2C19 act = cytochrome P450 2C19 (human) activation; 96,000 tested, under 10 active; recombinant CYP2C19, luciferin-H EGE luminescence; hits give high values; 0 = fully inhibited enzyme, 1 = untreated enzyme; activation factor at 5 µM; P33261; AID 1025;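 active = activation factor of at least 2 at 5 µM in the primary screen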;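 note: 0 = wells with 2.5 mM tranylcypromine and 1 = vehicle-only wells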
CYP2C19 inhib = inhibitors of human CYP2C19. P33261. CYP2C19 Supersomes, luciferin-H EGE luminescence, 30 min. inhibition, % at 5 µM. actives 21% (n = 96,000);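 active = CYP2C19 inhibition above a set limit at 5 µM in the primary screen, cut at about 50% in these data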;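 note: plate controls were negative control wells for no effect and 2.5 mM tranylcypromine positive control for full effect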
sEH inhibitor = blocks human soluble epoxide hydrolase activity; P34913; recombinant human sEH enzymatic activity assay; inhibition, % at 2 µM; actives 0.34% (n = 91,000); in the data active = inhibition above about 80%
* hit, by the source's call; nt = no result shown.

SMILES	CYP2C9 activ	CYP2C9 inh	sEH act	CYP2C19 act	CYP2C19 inhib	sEH inhibitor
COCCn1nnnc1SCC(=O)c1ccccc1	1.9	-89	nt	0.3	67*	nt
COc1ccc(CCn2c(C)cc(C(=O)CSc3nnc(N)s3)c2C)cc1	nt	nt	-9	nt	nt	10
CCN(CC)c1ccc(NC(=O)c2cccc(F)c2)c(C)c1	1.9	-92	-14	1	4	15
O=C(Nc1ncc(Cc2ccccc2Cl)s1)C1CCCO1 (stereo unspecified)	nt	nt	-11	nt	nt	10
Cc1ccc(CNCCC2=CCCCC2)cc1	1	-4	-19	0.1	94*	19
COc1ccc2c(c1)CCc1c(C(=O)NCc3cccnc3)noc1-2	0.9	6	-18	1.1	-8	19
Cc1sc2nc(C3CCCCC3)nc(SCC(=O)N3CC(=O)Nc4ccccc43)c2c1C	0.1	86*	-1	0.6	40	4
Cc1ccccc1Nc1nc(-c2sc(NC(=O)c3ccccc3)nc2C)cs1	0.9	10	-46	0.4	55*	47
CCCCNCC(=O)Nc1ccc(NC(=O)CNCCCC)cc1	0.9	13	0	1	1	0
COc1ccccc1NC(=O)C1CC(=O)OC1c1ccccc1 (stereo unspecified)	0.9	12	4	0.2	78*	-6
c1coc(CNc2c3c(nc4ncnn24)CCC3)c1	0.1	88*	16	1.1	-7	-16
Cc1cccc(C)c1NC(=O)CSCc1cccc(CSCC(=O)Nc2c(C)cccc2C)n1	0.8	17	12	0.9	7	-10
Cn1ccnc1SCC(=O)N(C1CCCCC1)C1CCCCC1	0.8	16	0	0.8	20	1
CN(C)S(=O)(=O)c1cccc(C(=O)Nc2cc(Cl)cc(Cl)c2)c1	0	98*	-38	0.7	32	40
Cc1ccc2c(c1)N=C(c1ccc(Cl)cc1)CO2	0.9	14	-2	0.9	15	0
Cc1ccc(N2CCN(C(=O)N3CCCC3)CC2)cc1C	0.5	53*	-9	0.2	81*	9
CC(C)CCN(C)c1ccc(/C=N/n2cnnc2)cc1	0	95*	4	0	99*	-6
Cc1ccc(CN(CC(=O)N/N=C/c2ccco2)S(=O)(=O)c2ccc(C)cc2)cc1	0.1	90*	0	0	100*	1
O=C(Nc1cccnc1)c1ccc2c(c1)C(=O)N(Cc1cccnc1)C2=O	0.7	27	0	1.1	-13	3
CC(=O)N1CCc2cc(S(=O)(=O)NC(CC(C)C)C(=O)N3CCn4c3nc3ccccc34)ccc21 (stereo unspecified)	0.4	57*	18	0.5	51*	-22
O=C(CCS(=O)(=O)c1cccs1)Nc1ccc(C(=O)NCc2ccccc2)cc1	0.4	60*	5	0.2	78*	-3
Cc1ccccc1-c1nc(CN2CCC(C(=O)NCCCN3CC(C)CC(C)C3)CC2)c(C)o1 (stereo unspecified)	1.1	-9	7	1.1	-12	-5
CCn1cc(Br)c(C(=O)Nc2cccc(Cl)c2)n1	0.3	66*	-11	0.1	94*	16
COc1ccccc1N(C(C)=O)c1nc(C)cc(C)c1C#N	nt	nt	1	nt	nt	2
CCOCc1nc(N)[nH]c(=O)c1Cc1ccc(OC(C)C)cc1	nt	nt	-2	nt	nt	1
Cc1cc(C(=O)N(C)C)sc1-c1ccccc1	nt	nt	5	nt	nt	-4
CCC(=O)Nc1ccc(-c2nnc(SCc3ccc(C(=O)Nc4nccs4)cc3)n2CC)cc1	0.5	48	9	0.8	18	-8
O=C(/C=C/c1ccc(Cl)cc1)NCCN1CCOCC1	0.9	11	-6	0.9	6	8
Cc1cc(Cl)cc2c1NC(=O)[C@]21[C@@H]2C(=O)N(Cc3ccccc3)C(=O)[C@@H]2[C@@H]2CCCN21	0.7	32	-6	0.8	18	6
Cc1ccc(S(=O)(=O)N2CCC(C(=O)N[C@H](C(=O)NCC3CCCO3)C(C)C)CC2)cc1 (stereo partly specified)	1	-1	-8	1	5	5
